Drawing on PubChem BioAssay, this text covers composite z-score and z-score for five molecules.

The source made the active and inactive calls.

Experiment [1] in a line: small molecules captured by biotinylated probe aFSTL3 – biochemical, small-molecule microarray, fluorescence 635/667, stem cell growth factor project, primary screen (AID 1064).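 Note: measures binding of the biotinylated anti-FSTL3 antibody to printed compounds.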 The settings on record: higher = more signal.
A short description of experiment [2]: binders from COS7 lysate, DM2A8 probe, primary screen, torsin A project, cell lysate, small-molecule microarray, fluorescence 635/667 (AID 1065). Particulars: higher = more signal, COS7 lysate expressing mutant human TOR1A.
A short description of experiment [3]: small molecules captured by biotinylated probe aFGF2 – biochemical, small-molecule microarray, fluorescence 635/667, stem cell growth factor project, primary screen (AID 1067).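 Note: measures binding of biotinylated aFGF2 protein to printed compounds on slides; z-score merges feature fluorescence and signal-to-noise across triplicate slides.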 The settings on record: higher = more signal.
Experiment [4] can be described thus: small molecules captured by biotinylated probe aFGF10 – biochemical, small-molecule microarray, fluorescence 635/667, stem cell growth factor project, primary screen (AID 1071).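 Note: score merges 667 nm spot intensity and signal to noise from triplicate slides.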 Particulars: higher = more signal.
For experiment [5], the target named is Neurogenic locus notch homolog protein 2 (Homo sapiens) (UniProt Q04721). Kind of experiment: small molecules binding Notch2 protein – biochemical, small-molecule microarray, 635 nm fluorescence, stem cell growth factors, primary screen (AID 1073). Particulars: higher = more signal.
Neurogenic locus notch homolog protein 2 (Homo sapiens), sequence (Q04721 whole entry, looked up, canonical isoform): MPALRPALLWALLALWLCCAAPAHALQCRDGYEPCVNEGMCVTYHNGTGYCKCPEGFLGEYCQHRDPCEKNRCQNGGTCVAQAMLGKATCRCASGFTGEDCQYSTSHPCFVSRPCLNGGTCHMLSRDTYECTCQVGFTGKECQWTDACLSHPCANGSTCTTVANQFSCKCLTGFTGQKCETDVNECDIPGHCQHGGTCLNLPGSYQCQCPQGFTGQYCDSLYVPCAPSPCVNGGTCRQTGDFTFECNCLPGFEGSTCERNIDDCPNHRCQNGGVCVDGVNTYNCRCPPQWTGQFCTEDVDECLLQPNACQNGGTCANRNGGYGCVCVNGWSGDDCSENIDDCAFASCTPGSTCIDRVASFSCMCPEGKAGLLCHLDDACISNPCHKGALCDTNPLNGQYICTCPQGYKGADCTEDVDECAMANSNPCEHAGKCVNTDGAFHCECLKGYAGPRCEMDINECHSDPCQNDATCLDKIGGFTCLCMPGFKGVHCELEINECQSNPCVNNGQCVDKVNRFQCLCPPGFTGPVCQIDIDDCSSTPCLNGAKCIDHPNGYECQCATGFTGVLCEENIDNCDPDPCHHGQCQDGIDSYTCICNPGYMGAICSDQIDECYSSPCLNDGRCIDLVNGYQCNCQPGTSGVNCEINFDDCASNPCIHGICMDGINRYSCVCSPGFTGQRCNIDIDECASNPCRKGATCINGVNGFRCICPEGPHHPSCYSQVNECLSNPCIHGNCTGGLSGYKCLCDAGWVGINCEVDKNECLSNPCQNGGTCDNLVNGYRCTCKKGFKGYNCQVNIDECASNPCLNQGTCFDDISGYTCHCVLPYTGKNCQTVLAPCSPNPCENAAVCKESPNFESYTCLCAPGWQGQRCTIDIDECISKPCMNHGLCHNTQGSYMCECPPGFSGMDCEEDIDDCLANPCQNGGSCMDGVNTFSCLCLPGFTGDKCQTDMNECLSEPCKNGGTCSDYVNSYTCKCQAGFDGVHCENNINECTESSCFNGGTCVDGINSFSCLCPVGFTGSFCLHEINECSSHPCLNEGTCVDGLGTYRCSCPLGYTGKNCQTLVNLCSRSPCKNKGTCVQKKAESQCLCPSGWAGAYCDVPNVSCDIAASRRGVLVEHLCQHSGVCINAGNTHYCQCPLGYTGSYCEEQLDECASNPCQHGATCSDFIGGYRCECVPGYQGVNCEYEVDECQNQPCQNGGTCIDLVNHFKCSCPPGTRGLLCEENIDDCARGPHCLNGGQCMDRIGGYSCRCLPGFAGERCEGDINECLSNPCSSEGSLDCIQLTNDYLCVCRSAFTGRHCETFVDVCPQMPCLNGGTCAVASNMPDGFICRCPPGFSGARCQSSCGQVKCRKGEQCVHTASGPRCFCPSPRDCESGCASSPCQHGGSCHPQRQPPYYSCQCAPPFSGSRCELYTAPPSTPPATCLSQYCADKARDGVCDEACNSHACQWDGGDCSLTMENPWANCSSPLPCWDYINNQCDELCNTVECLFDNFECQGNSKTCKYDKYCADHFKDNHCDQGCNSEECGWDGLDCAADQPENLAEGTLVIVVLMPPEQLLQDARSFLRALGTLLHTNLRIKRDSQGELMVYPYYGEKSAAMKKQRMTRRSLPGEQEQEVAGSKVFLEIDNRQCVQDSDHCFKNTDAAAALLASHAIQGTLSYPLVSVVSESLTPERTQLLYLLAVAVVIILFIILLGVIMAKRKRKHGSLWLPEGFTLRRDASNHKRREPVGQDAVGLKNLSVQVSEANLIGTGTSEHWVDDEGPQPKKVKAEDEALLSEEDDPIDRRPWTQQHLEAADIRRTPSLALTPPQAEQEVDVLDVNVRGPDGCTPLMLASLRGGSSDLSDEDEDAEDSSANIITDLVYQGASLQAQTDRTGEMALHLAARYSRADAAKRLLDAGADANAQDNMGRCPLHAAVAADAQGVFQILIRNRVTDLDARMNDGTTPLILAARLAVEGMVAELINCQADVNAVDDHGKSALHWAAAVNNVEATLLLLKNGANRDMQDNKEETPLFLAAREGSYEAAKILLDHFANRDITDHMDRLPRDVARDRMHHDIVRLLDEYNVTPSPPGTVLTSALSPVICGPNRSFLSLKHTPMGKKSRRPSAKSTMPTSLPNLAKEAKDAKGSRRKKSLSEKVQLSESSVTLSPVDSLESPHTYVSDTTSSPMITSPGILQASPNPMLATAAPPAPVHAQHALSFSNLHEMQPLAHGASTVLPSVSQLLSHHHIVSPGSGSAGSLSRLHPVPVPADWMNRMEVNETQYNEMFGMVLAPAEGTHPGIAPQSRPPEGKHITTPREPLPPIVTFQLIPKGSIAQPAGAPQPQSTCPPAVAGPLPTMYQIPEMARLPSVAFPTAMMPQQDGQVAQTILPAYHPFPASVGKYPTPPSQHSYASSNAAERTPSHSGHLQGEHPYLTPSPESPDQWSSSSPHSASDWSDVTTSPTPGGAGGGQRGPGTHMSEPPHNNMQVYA
For experiment [6], the target named is Pro-neuregulin-1, membrane-bound isoform (Homo sapiens) (UniProt Q02297). Nature of the experiment: small molecules binding neuregulin-1 protein – biochemical, small-molecule microarray, fluorescence 635/667, psychiatric disease protein project, primary screen (AID 1075).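 Note: score combines 667 nm spot fluorescence with signal to noise.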 The settings on record: NRG1 binding, 635 nm fluorescence, higher = more signal.
For experiment [7], the system named is Neuregulin-1 EGF-like domain. Kind of experiment: small molecules binding NRG1 EGF domain – biochemical, small-molecule microarray, 635 nm fluorescence, primary screen (AID 1081).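 Note: binding of the protein to compounds printed on small-molecule microarray slides.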 The settings on record: higher = more signal.
A short description of experiment [8]: FRG1 expression reporter modulators in myotubes – cell-based, C2C12 myotubes, firefly/Renilla luciferase, luminescence, FRG1 inhibition for FSHD, primary screen (AID 1084). Particulars: FRG1 promoter luciferase, higher = more signal, called active from +8 up or from −8 down.
The nature of experiment [9]: small molecules captured by biotinylated probe aFST – biochemical, small-molecule microarray, fluorescence 635/667, stem cell growth factor project, primary screen (AID 1086).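 Note: score merges 667 nm fluorescence with signal-to-noise of each printed compound spot.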 Particulars: higher = more signal.
Experiment [10] can be described thus: binders of probe aHhip on microarray, primary screen, stem cell growth factor project, biochemical, small-molecule microarray, fluorescence 635/667 (AID 1087).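 Note: score merges spot fluorescence at 667nm with spot signal to noise ratio.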 The settings on record: higher = more signal.
Experiment [11] relates to PRMT1 (protein arginine N-methyltransferase 1). Kind of experiment: small molecules binding arginine methyltransferase PRMT1 – biochemical, small-molecule microarray, 635 nm fluorescence, primary screen (AID 1088).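 Note: binding of Prmt1 protein to compounds spotted on small-molecule microarray slides.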 The settings on record: higher = more signal.
Experiment [12] in a line: growth effects on S. cerevisiae YJM789 – YJM789 clinical isolate, OD600, 24 h, basal, primary screen (AID 1089).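 Note: growth of clinical yeast isolate S. cerevisiae YJM 789 seeded 1000 cells per well; test concentration not given here.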 Particulars: higher = more signal, called active from +8 up or from −8 down.
Experiment [13] can be described thus: S. pombe growth modifiers, basal conditions – strain 972, OD600, 24 h, no modulator, primary screen (AID 1090).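 Note: basal condition with compound alone and no growth modifier present; test concentration not given here.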 Particulars: S. pombe 972 growth, higher = more signal, called active from +8 up or from −8 down.
Experiment [14] is described as follows: budding yeast growth modifiers under rapamycin – strain BY4716, OD600, 96 h, primary screen (AID 1091). Note: test concentration not given here. Particulars: S. cerevisiae BY4716 + rapamycin, higher = more signal, called active from +8 up or from −8 down.
Experiment [15] has as its target Torsin-1A-interacting protein 2 (Homo sapiens) (UniProt Q8NFQ8). Nature of the experiment: small molecules binding lysate-expressed LULL1 – cell lysate, human LULL1 lysate, 635/667 nm fluorescence, primary screen (AID 1092).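 Note: probe is lysate of COS7 cells overexpressing human LULL1; score merges per-feature 667 nm fluorescence with signal-to-noise.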 The settings on record: small-molecule microarray, hLULL1 lysate binding, 635 nm fluorescence; higher = more signal.
Experiment [16] in a line: optical density change of DRC41 E. coli – strain DRC41, OD650, 24 h, E. coli filamentation project, primary screen (AID 1093).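 Note: MC1000 strain lacking acrAB efflux and sulA so SOS filamentation is blocked; test concentration not given here.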 Particulars: E. coli DRC41 growth, higher = more signal, called active from +8 up or from −8 down.
Experiment [17] in a line: probe aLefty2 binding to arrayed compounds – biochemical, biotinylated probe, 635/667 nm fluorescence, primary screen (AID 1094).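 Note: score merges spot fluorescence near 667 nm with spot signal-to-noise ratio.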 The settings on record: small-molecule microarray, higher = more signal.
In experiment [18] the test system is Noggin (protein binding on small-molecule microarray). Nature of the experiment: small molecules binding Noggin protein – biochemical, 635/667 nm fluorescence, primary screen (AID 1095).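 Note: score merges 667 nm feature fluorescence with signal to noise over triplicate slides.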 The settings on record: 635 nm fluorescence, higher = more signal.
The target in experiment [19] is Neurogenic locus notch homolog protein 3 (Homo sapiens) (UniProt Q9UM47). Nature of the experiment: small molecules binding NOTCH3 protein – biochemical, 635/667 nm fluorescence, primary screen (AID 1096). The settings on record: small-molecule microarray, 635 nm fluorescence, higher = more signal.
Neurogenic locus notch homolog protein 3 (Homo sapiens), sequence (Q9UM47 whole entry, looked up): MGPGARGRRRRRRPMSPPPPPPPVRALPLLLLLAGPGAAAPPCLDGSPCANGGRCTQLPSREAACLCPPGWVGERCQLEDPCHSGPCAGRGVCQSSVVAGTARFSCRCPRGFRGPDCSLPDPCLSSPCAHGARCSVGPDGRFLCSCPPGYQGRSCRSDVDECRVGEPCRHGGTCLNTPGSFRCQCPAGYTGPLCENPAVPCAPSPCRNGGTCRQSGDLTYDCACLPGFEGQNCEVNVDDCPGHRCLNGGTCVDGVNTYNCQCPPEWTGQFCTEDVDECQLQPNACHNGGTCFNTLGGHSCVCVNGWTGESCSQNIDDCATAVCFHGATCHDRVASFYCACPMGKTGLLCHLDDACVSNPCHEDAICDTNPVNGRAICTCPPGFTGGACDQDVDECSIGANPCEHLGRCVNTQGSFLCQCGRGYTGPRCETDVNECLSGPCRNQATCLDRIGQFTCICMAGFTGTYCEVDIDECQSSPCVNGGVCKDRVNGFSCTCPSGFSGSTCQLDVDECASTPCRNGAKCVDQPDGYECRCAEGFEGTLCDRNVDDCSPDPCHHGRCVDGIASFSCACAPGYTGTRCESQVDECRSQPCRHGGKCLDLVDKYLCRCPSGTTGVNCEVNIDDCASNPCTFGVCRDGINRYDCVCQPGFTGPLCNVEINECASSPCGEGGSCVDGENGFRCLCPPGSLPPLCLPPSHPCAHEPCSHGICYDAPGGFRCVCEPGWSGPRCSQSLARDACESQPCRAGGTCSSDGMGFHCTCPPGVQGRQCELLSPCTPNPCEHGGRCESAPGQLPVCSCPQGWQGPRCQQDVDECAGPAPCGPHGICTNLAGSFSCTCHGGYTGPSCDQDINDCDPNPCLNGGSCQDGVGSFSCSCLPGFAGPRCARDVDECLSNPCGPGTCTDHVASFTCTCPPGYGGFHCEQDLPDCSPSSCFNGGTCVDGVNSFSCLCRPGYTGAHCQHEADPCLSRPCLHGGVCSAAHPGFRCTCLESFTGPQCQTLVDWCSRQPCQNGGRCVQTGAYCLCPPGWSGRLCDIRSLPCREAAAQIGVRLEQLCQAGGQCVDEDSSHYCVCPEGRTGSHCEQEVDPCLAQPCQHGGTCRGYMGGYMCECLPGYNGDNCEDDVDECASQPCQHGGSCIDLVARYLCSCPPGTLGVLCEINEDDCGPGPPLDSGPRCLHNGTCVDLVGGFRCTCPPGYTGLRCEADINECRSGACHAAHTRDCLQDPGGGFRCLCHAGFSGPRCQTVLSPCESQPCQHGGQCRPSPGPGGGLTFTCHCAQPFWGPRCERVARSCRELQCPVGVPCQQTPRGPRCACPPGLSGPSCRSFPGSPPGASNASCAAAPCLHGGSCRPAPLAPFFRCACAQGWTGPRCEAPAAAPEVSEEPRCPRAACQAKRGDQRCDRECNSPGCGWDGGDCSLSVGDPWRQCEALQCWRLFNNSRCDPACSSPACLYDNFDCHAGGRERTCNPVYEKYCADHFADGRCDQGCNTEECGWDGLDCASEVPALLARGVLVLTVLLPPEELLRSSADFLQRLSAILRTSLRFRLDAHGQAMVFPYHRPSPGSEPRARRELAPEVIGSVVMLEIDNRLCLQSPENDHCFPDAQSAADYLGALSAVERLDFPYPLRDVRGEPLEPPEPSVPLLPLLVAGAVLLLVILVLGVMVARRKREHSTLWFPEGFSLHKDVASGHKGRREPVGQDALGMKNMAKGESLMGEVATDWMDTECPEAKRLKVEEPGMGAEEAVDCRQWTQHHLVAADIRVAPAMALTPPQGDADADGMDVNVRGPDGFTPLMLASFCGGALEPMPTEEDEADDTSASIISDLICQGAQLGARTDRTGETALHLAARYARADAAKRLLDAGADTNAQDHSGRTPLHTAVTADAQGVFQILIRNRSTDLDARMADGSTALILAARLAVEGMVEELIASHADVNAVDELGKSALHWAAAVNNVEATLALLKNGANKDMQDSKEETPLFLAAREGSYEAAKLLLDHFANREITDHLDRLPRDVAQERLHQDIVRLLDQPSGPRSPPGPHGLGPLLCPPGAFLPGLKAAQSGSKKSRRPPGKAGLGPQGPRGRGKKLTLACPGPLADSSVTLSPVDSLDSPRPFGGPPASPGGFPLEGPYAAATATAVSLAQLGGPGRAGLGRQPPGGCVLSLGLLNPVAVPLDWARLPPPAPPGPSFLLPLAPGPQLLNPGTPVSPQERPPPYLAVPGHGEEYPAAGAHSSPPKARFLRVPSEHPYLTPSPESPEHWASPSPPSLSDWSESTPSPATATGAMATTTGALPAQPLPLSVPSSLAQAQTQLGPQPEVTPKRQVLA
Experiment [20] can be described thus: probe aEGFR binding to arrayed compounds – biochemical, biotinylated probe, 635/667 nm fluorescence, primary screen (AID 1097).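 Note: probe is a biotinylated anti-EGFR antibody binding compounds printed on slides; score combines fluorescence near 667 nm and signal to noise of each spot.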 Particulars: small-molecule microarray, higher = more signal.

With `C=C(COC)C(=O)CC[C@@H](OC(=O)c1cccnc1)c1ccccc1OCCO`, the composite z-score in experiment [1] was 0.403; in [2], 1.66; in [3] it was -0.122; in experiment [4], 0.276; in [5] it was -0.427; in experiment [6] it was 0.754. Also, the composite z-score in [7] is 0.655; in experiment [9] it was 0.327; in [10] it was 0.0176; in experiment [11], 0.409; in experiment [15], -0.135; in [17], 0.0789. Further, the composite z-score was 0.879 in experiment [18], -0.302 in [19] and -0.0828 in [20]. Also, the z-score in [8] was 0.0248 (inactive); in experiment [12], -0.587 (inactive); in [13] it was -1.7 (inactive); in [14] it was -0.369 (inactive); in experiment [16], 0.0506 (inactive).
In the case of `O=C1C[C@@](C(=O)NCc2ccccc2)(c2ccc([N+](=O)[O-])cc2)[C@@H](c2ccc(CO)cc2I)N1CC12CC3CC(CC(C3)C1)C2`, the composite z-score was -0.262 in [1]; 0.656 in experiment [2]; -0.0412 in experiment [3]; 0.831 in [4]; 1.2 in experiment [5]; 0.656 in [6]. Also, the composite z-score in experiment [7] is 1.15; in experiment [9], 0.572; in [10], 0.261; in experiment [11] it was 1.55; in experiment [15], 2.61; in experiment [17] it was 0.0578. For the same molecule, the composite z-score came out at 1.8 in experiment [18], 1.09 in experiment [19] and 0.0042 in experiment [20]. The z-score in [8] was -1.32 (inactive); in [12] it was -0.369 (inactive); in experiment [13], -0.613 (inactive); in [14], 2.84 (inactive); in experiment [16] it was -0.343 (inactive).
With `NC(=O)N1C(=O)C2C(C1=O)C1C=C(CCCO)C2C(C2CC2)N1Cc1cccc(OC(F)(F)F)c1` (stereo not given), the composite z-score in experiment [1] is -0.284; in experiment [2], 0.497; in experiment [3], -0.139; in [4], -0.238; in [5] it was -0.22; in [6], 1.95. Besides, the composite z-score in [7] was 1.3; in experiment [9], -0.108; in experiment [10], -0.122; in experiment [11], 0.639; in experiment [15], 2.63; in experiment [17], -0.249. The composite z-score was -0.0319 in experiment [18], -0.538 in experiment [19] and -0.184 in experiment [20]. The z-score in [8] is 0.0154 (inactive); in [12], -0.897 (inactive); in [13], -0.497 (inactive); in experiment [14] it was -1.47 (inactive); in [16], -0.284 (inactive).
Take `C=CCNC(=O)[C@@H]1[C@H]2C(=O)O[C@H](c3ccccc3)[C@H](c3ccccc3)N2[C@H](c2ccc(OCCO)cc2)[C@@]12C(=O)N(C(=O)OCCOC)c1ccc(C#CCCO)cc12`: the composite z-score in experiment [1] was -0.209; in [2] it was -0.28; in [3], -0.0203; in experiment [4], 0.508; in [5], 1.33; in experiment [6], 1.24. Moreover, the composite z-score in [7] was 1.19; in [9], 0.273; in [10], -0.164; in experiment [11], 1.55; in experiment [15] it was 1.85; in experiment [17], -0.0861. For the same molecule, the composite z-score in [18] is 0.916; in experiment [19], 1.1; in [20], -0.0088. The z-score in experiment [8] was -0.0789 (inactive); in [12], -0.0915 (inactive); in experiment [13], 0.269 (inactive); in experiment [14], 4.08 (inactive); in [16] it was 2.17 (inactive).
As to `COc1ccc([Si](C)(C)[C@@H]2[C@@H](CC(=O)N3Cc4ccccc4C[C@H]3CO)O[C@]3(C(=O)N(c4ccccc4)c4ccccc43)[C@H]2C)cc1`, the composite z-score is 0.485 in [1]; 1.02 in [2]; 0.411 in experiment [3]; 0.934 in experiment [4]; 0.627 in [5]; 2.35 in [6]. The composite z-score in experiment [7] worked out at 1.16; in [9] it was 1.43; in experiment [10] it was 0.433; in [11], 1.41; in experiment [15] it was 1.88; in [17], 0.541. Moreover, the composite z-score came to 1.71 in experiment [18], 1.05 in [19] and 0.13 in [20]. Moreover, the z-score in experiment [8] was -3.5 (inactive); in experiment [12], 1.18 (inactive); in experiment [13], 1.4 (inactive); in [14], 2.93 (inactive); in experiment [16], 0.774 (inactive).
